PubChem BioAssay AID1159580 (chemical genetic matrix, 2015)
Values joined by “and” are separate entries in the source; they are usually repeats but may differ in a detail not shown here. Equal values may be shown once. Among all 5,500 compounds or so, about 2,000 (36%) were called active. Inconclusive results (about 18%) are left out. Rule as the data show it: active = normalized growth mostly below about 0.91 (no sharp cut-off); inconclusive = no clear call, values can overlap the other calls; inactive = mostly above about 0.92. Some of the results follow.

Assay: chemical genetic growth profiling, strain panel (AID 1159580);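 also: tested at 20 µM; growth read once vehicle control cultures reached saturation at 30 °C; 1 = growth at the plate median or of vehicle wells; lower values mean less growth of the strain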
Conditions: S. cerevisiae deletion strains, growth OD

Measured: normalized growth

C[C@@H]1CC[C@@]2(OC1)OC1CC3C4CC=C5C[C@@H](O)CC[C@]5(C)C4CC[C@]3(C)C1[C@@H]2C (some centres not stated)
inactive: locus YAL021C, strain ccr4, stronger effect = lower value 1.02 | locus YAL026C, strain drs2, stronger effect = lower value 1.01 | locus YAL030W, strain snc1, stronger effect = lower value 0.996 | locus YBL061C, strain skt5, stronger effect = lower value 0.996 | locus YBR009C, strain hhf1, stronger effect = lower value 1.01 | locus YBR021W, strain FUR4, stronger effect = lower value 1.06 | locus YBR023C, strain chs3, stronger effect = lower value 1 | locus YBR171W, strain sec66, stronger effect = lower value 1 | locus YBR229C, strain ROT2, stronger effect = lower value 1 | locus YBR231C, strain swc5, stronger effect = lower value 0.996 | locus YBR279W, strain paf1, stronger effect = lower value 1 | locus YCL011C, strain gbp2, stronger effect = lower value 1.01 | locus YCL016C, strain dcc1, stronger effect = lower value 0.996 | locus YCL029C, strain bik1, stronger effect = lower value 0.965 | locus YCL061C, strain MRC1, stronger effect = lower value 0.999 | locus YCL069W, strain vba3, stronger effect = lower value 0.995 | locus YCR088W, strain abp1, stronger effect = lower value 1 | locus YDL005C, strain med2, stronger effect = lower value 1 | locus YDL035C, strain GPR1, stronger effect = lower value 1.02 | locus YDL040C, strain nat1, stronger effect = lower value 1 | locus YDL074C, strain BRE1, stronger effect = lower value 1.02 | locus YDL101C, strain DUN1, stronger effect = lower value 0.99 | locus YDL134C, strain PPH21, stronger effect = lower value 0.977 | locus YDL185W, strain tfp1, stronger effect = lower value 0.959 | locus YDL192W, strain arf1, stronger effect = lower value 0.981 | locus YDR001C, strain nth1, stronger effect = lower value 1 | locus YDR069C, strain doa4, stronger effect = lower value 1.01 | locus YDR101C, strain arx1, stronger effect = lower value 0.997 | locus YDR137W, strain rgp1, stronger effect = lower value 0.991 | locus YDR150W, strain NUM1, stronger effect = lower value 0.995 | locus YDR159W, strain sac3, stronger effect = lower value 0.997 | locus YDR162C, strain NBP2, stronger effect = lower value 1.01 | locus YDR195W, strain ref2 0.991 | locus YDR297W, strain sur2, stronger effect = lower value 1.01 | locus YDR318W, strain mcm21, stronger effect = lower value 0.972 | locus YDR334W, strain swr1, stronger effect = lower value 1.01 | locus YDR335W, strain msn5, stronger effect = lower value 1 | locus YDR388W, stronger effect = lower value 0.976 | locus YDR392W, strain spt3, stronger effect = lower value 0.985 | locus YDR502C, strain sam2, stronger effect = lower value 0.986 | locus YEL003W, strain gim4, stronger effect = lower value 1 | locus YEL037C, strain rad23, stronger effect = lower value 0.994 | locus YEL061C, strain CIN8 (second series), stronger effect = lower value 1.01 | locus YER015W, strain faa2, stronger effect = lower value 0.979 | locus YER016W, strain bim1, stronger effect = lower value 0.993 | locus YER110C, stronger effect = lower value 0.969 | locus YER111C, strain swi4, stronger effect = lower value 1.01 | locus YER155C, strain BEM2 (second series), stronger effect = lower value 1.02 | locus YER155C, strain BEM2, stronger effect = lower value 1 | locus YER167W, strain BCK2, stronger effect = lower value 1.01 | locus YFR010W, strain ubp6, stronger effect = lower value 1.01 | locus YGL078C, strain dbp3, stronger effect = lower value 0.973 | locus YGL086W, strain mad1, stronger effect = lower value 0.997 | locus YGL167C, strain pmr1, stronger effect = lower value 0.994 | locus YGL173C, strain kem1, stronger effect = lower value 1.01 | locus YGL227W, strain vid30, stronger effect = lower value 0.978 | locus YGL240W, strain doc1, stronger effect = lower value 0.985 | locus YGL248W, strain PDE1, stronger effect = lower value 1.01 | locus YGL253W, strain hxk2, stronger effect = lower value 1.01 | locus YGR078C, strain PAC10, stronger effect = lower value 0.982 | locus YGR135W, strain pre9, stronger effect = lower value 0.951 | locus YGR252W, strain gcn5, stronger effect = lower value 0.989 | locus YHR013C, strain ard1, stronger effect = lower value 0.986 | locus YHR027C, strain rpn1, stronger effect = lower value 0.986 | locus YHR030C, strain SLT2, stronger effect = lower value 0.994 and 0.991 | locus YHR079C, strain IRE1 (second series), stronger effect = lower value 0.979 | locus YHR079C, strain IRE1, stronger effect = lower value 0.979 | locus YHR094C, strain hxt1, stronger effect = lower value 0.985 | locus YHR129C, strain ARP1, stronger effect = lower value 0.993 | locus YHR142W, strain chs7, stronger effect = lower value 1.01 | locus YHR200W, strain rpn10, stronger effect = lower value 0.999 | locus YIL066C, strain RNR3, stronger effect = lower value 1.01 | locus YIL073C, strain SPO22, stronger effect = lower value 0.882 | locus YIL125W, strain kgd1, stronger effect = lower value 0.985 | locus YIR030C, strain dcg1, stronger effect = lower value 0.96 | locus YJL092W, strain hpr5, stronger effect = lower value 1 | locus YJL095W, strain BCK1 (second series), stronger effect = lower value 0.995 | locus YJL095W, strain BCK1, stronger effect = lower value 0.989 and 0.99 | locus YJL115W, strain asf1, stronger effect = lower value 0.997 | locus YJL129C, strain trk1, stronger effect = lower value 0.97 | locus YJL134W, strain LCB3, stronger effect = lower value 1 | locus YJL154C, strain vps35, stronger effect = lower value 0.998 | locus YJL164C, strain tpk1, stronger effect = lower value 1 | locus YJL166W, strain qcr8, stronger effect = lower value 1.01 | locus YJL168C, strain set2, stronger effect = lower value 0.977 | locus YJL187C, strain SWE1 (second series), stronger effect = lower value 0.988 | locus YJL187C, strain SWE1, stronger effect = lower value 1.02 | locus YJR043C, strain POL32, stronger effect = lower value 1.04 | locus YJR066W, strain TOR1, stronger effect = lower value 0.95 | locus YKL009W, strain mrt4, stronger effect = lower value 0.986 | locus YKL068W, stronger effect = lower value 0.984 | locus YKL085W, strain MDH1 (second series), stronger effect = lower value 0.998 | locus YKL085W, strain MDH1, stronger effect = lower value 0.998 | locus YKL160W, strain elf1, stronger effect = lower value 0.987 | locus YKR001C, strain vps1, stronger effect = lower value 0.985 | locus YKR026C, strain gcn3, stronger effect = lower value 1 | locus YKR091W, strain srl3, stronger effect = lower value 0.996 | locus YLL001W, strain dnm1, stronger effect = lower value 0.997 | locus YLL026W, stronger effect = lower value 1 | locus YLL041C, strain sdh2, stronger effect = lower value 1 | locus YLR027C, strain aat2, stronger effect = lower value 0.993 | locus YLR039C, strain RIC1, stronger effect = lower value 1.05 | locus YLR058C, strain SHM2, stronger effect = lower value 1 | locus YLR102C, strain apc9, stronger effect = lower value 0.986 | locus YLR113W, strain HOG1, stronger effect = lower value 0.964 | locus YLR221C, strain rsa3, stronger effect = lower value 0.989 | locus YLR258W, strain gsy2, stronger effect = lower value 0.995 | locus YLR262C, strain YPT6 (second series), stronger effect = lower value 0.994 | locus YLR262C, strain YPT6, stronger effect = lower value 1.1 | locus YLR268W, strain sec22, stronger effect = lower value 1.01 | locus YLR320W, strain mms22, stronger effect = lower value 0.995 | locus YLR342W, strain FKS1, stronger effect = lower value 0.996 | locus YLR357W, strain rsc2, stronger effect = lower value 1.04 | locus YLR370C, strain arc18, stronger effect = lower value 1 | locus YLR371W, strain rom2, stronger effect = lower value 0.964 | locus YLR384C, strain iki3, stronger effect = lower value 1 | locus YLR418C, strain cdc73, stronger effect = lower value 0.992 | locus YML016C, strain PPZ1, stronger effect = lower value 1.01 | locus YML032C, strain rad52, stronger effect = lower value 0.971 | locus YML120C, strain ndi1, stronger effect = lower value 1 | locus YML124C, strain tub3, stronger effect = lower value 0.978 | locus YMR058W, strain fet3, stronger effect = lower value 1 | locus YMR078C, strain ctf18, stronger effect = lower value 0.951 | locus YMR125W, strain sto1, stronger effect = lower value 0.995 | locus YMR129W, stronger effect = lower value 0.996 | locus YMR205C, strain PFK2, stronger effect = lower value 0.995 | locus YMR223W, strain ubp8, stronger effect = lower value 0.963 | locus YMR231W, strain pep5, stronger effect = lower value 1.02 | locus YMR263W, strain SAP30, stronger effect = lower value 0.988 | locus YMR307W, strain GAS1, stronger effect = lower value 1.24 | locus YNL067W, strain RPL9B, stronger effect = lower value 0.973 | locus YNL071W, strain lat1, stronger effect = lower value 1.01 | locus YNL153C, strain GIM3, stronger effect = lower value 0.99 | locus YNL183C, strain NPR1, stronger effect = lower value 0.964 | locus YNL209W, strain ssb2, stronger effect = lower value 0.997 | locus YNL233W, strain BNI4, stronger effect = lower value 1.01 | locus YNL248C, strain rpa49, stronger effect = lower value 0.999 | locus YNL250W, strain rad50, stronger effect = lower value 0.954 | locus YNL271C, strain bni1, stronger effect = lower value 0.986 | locus YNL298W, strain CLA4, stronger effect = lower value 0.977 | locus YNL307C, strain MCK1, stronger effect = lower value 0.992 | locus YNL322C, strain KRE1 (second series), stronger effect = lower value 0.997 | locus YNR049C, strain mso1, stronger effect = lower value 1 | locus YNR052C, strain pop2, stronger effect = lower value 0.968 | locus YOL012C, strain htz1 1.17 | locus YOL147C, strain pex11, stronger effect = lower value 0.979 | locus YOR001W, strain rrp6, stronger effect = lower value 0.982 | locus YOR061W, strain CKA2, stronger effect = lower value 1.01 | locus YOR069W, strain VPS5, stronger effect = lower value 0.996 | locus YOR070C, strain gyp1, stronger effect = lower value 0.985 | locus YOR080W, strain dia2, stronger effect = lower value 0.999 | locus YOR083W, strain WHI5, stronger effect = lower value 0.983 | locus YOR106W, strain vam3, stronger effect = lower value 0.994 | locus YOR136W, strain idh2, stronger effect = lower value 0.989 | locus YOR144C, strain elg1, stronger effect = lower value 0.99 | locus YOR184W, strain ser1, stronger effect = lower value 1.03 | locus YOR231W, strain MKK1, stronger effect = lower value 0.988 | locus YOR265W, strain rbl2, stronger effect = lower value 1.01 | locus YOR270C, strain vph1, stronger effect = lower value 0.999 | locus YOR290C, strain snf2, stronger effect = lower value 0.949 | locus YOR316C, strain cot1, stronger effect = lower value 0.974 | locus YPL051W, strain arl3, stronger effect = lower value 0.999 | locus YPL055C, strain LGE1, stronger effect = lower value 1.03 | locus YPL078C, strain atp4, stronger effect = lower value 1.01 | locus YPL106C, strain sse1, stronger effect = lower value 1.02 | locus YPL240C, strain hsp82, stronger effect = lower value 0.986 | locus YPL256C, strain CLN2, stronger effect = lower value 0.974 | locus YPR119W, strain clb2, stronger effect = lower value 0.967 | locus YPR141C, strain kar3, stronger effect = lower value 0.951 | locus YPR163C, strain tif3, stronger effect = lower value 0.969 | locus YPR167C, strain met16, stronger effect = lower value 0.983 | strain wtn01, stronger effect = lower value 1.01
